This is a sample that favours compounds with a hit; in the whole collection about 1.6% have one here.
KCNQ2 pot = KCNQ2 (rat) channel potentiation. O88943. CHO-K1 KCNQ2, FluxOR thallium flux fluorescence; hits give high values. B-score at 10 µM. 310,000 tested, 0.54% active;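 active means fluorescence ratio B-score at least 3 SD of library B-scores, with initial fluorescence B-score within 3 of them, cut at about 5.3 in these data; same plate scores as AID 2156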;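 further: B-score of peak minus minimum over baseline fluorescence ratio after K+ and Tl+ stimulus; positive B-score means potentiation of KCNQ2 with more thallium influx and brighter signal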
KCNQ2 inh = inhibitors of rat KCNQ2 potassium channel | CHO-K1 KCNQ2, FluxOR thallium flux, 20 min; hits give low values | 310,000 tested, 1.1% active | B-score at 10 µM | O88943;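 active means fluorescence ratio B-score at most minus 3 library SDs, with starting brightness B-score within 2 library SDs, cut at about -5.5 in these data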
Starred values were filed as active, the others as inactive; i = inactive; / = no result given.

SMILES	KCNQ2 pot	KCNQ2 inh
Cc1ccc(NC2CCCN(C(=O)c3cc4ncccn4n3)C2)cc1C (centres undefined)	/	i
COc1ccc(C(=O)NNC(=O)C(=O)NC(C)c2ccccc2)cc1OC (centres undefined)	1.1	i
Cc1ccc(Nc2cc(C)nc(NCc3ccccc3)n2)cc1	/	i
c1ccc(CN2c3ccccc3-c3nc4ccccc4n3C2c2ccccn2)cc1 (centres undefined)	/	i
Cc1cc(C)cc(NC(=O)C2(c3ccccc3)CC2(Cl)Cl)c1 (centres undefined)	-6.3	-6.3*
COc1ccc(OC)c2[nH]c(=O)c(CCNC(=O)c3cccs3)cc12	0.22	i
CC(=O)Nc1ccc(NC(=O)C(C)OC(=O)CCc2c[nH]c3ccccc23)cc1 (centres undefined)	1.5	i
O=C(OC(C(=O)Nc1ccc(Cl)c(C(F)(F)F)c1)c1ccccc1)C1=COCCO1 (centres undefined)	/	i
Cc1ccc(C)c(NS(=O)(=O)c2cc(C(=O)Nc3ccccc3-c3ccccc3)ccc2C)c1	-6.2	-6.2*
Oc1c(CN2CCCCC2)cc(Br)c2cccnc12	8.4*	i
Cc1ccc(S(=O)(=O)Nc2ccccc2C(=O)N2CCCCC2C)c(C)c1NS(C)(=O)=O (centres undefined)	1.3	i
O=S(=O)(c1ccccc1)C(/C=N\O)/C=C/c1ccccc1 (centres undefined)	-6.3	-6.3*
Cc1ccc(OCC(=O)N(c2ccccn2)C2CCCCC2)c(C)c1	-6.4	-6.4*
COCCCN1C(=O)CC(C(=O)OC)=C1C	0.96	i
Cc1cnc(C(=O)OC(C)C(=O)c2c(C)[nH]c3ccccc23)cn1 (centres undefined)	0.08	i
Cc1ccc2cc(C#N)c(N3CCCN(C(=S)NCCCN(C)C)CC3)nc2c1	/	i
Cc1coc2c(C)c3oc(=O)c(CCC(=O)N4CCC(C(=O)NCCCC(=O)O)(c5ccccc5)CC4)c(C)c3cc12	0.12	i
C=CCN(c1ccccc1)S(=O)(=O)c1cccc(C(=O)NCC(c2ccc(F)cc2)N2CCOCC2)c1 (centres undefined)	-6	-6*
CCOC(=O)C(=O)NCC(c1cccs1)S(=O)(=O)c1ccc(F)cc1 (centres undefined)	1.8	i
Nc1ccc2nc(SCc3ccc([N+](=O)[O-])cc3)sc2c1	/	i
COc1cc(C2C3C(=O)N(Cc4ccccc4)C(=O)C3ON2c2ccccc2)cc(OC)c1OC (centres undefined)	-6.4	-6.4*
CC1CCN(C(=O)C(Cc2ccccc2)n2cccc2)CC1 (centres undefined)	/	i
COc1ccc(CN(C)CC(O)COc2ccc(-c3ccccc3)cc2)cc1OC (centres undefined)	0.56	i
COc1ccccc1N1CCN(C(=O)C(C)N(c2ccccc2)S(C)(=O)=O)CC1 (centres undefined)	-5.7	-5.7*
COCCn1c(SCc2nnc(-c3ccccc3)o2)nc2sc3c(c2c1=O)CCC3	-6.6	-6.6*
SMILES	KCNQ2 pot	KCNQ2 inh
Cc1nc2ccccn2c1CN(C)C(=O)C1CCC(=O)N(Cc2cccc(F)c2)C1 (centres undefined)	/	i
Cc1cc(C)c(C(=O)NC2CCCc3c2cnn3-c2cccc(C)c2C)o1 (centres undefined)	-6.6	-6.6*
COc1ccc(C(=O)Nc2ccccc2-c2ccccc2)cc1Cl	-6.2	-6.2*
Cc1cc(C(=O)NCc2cccc(Cl)c2)c2ccccc2n1	/	i
Cc1cc(OCC(O)CN2CCc3ccccc3C2)ccc1Cl (centres undefined)	/	i
COc1ccc(-c2[nH]ncc2CN(CC2CCC(=O)N2)C(C)C)cc1F (centres undefined)	/	i
CCN(CC)C(=O)Cn1c(=O)oc2ccccc21	/	i
CCOC(=O)CN1C(=O)N[C@@H](c2cccc(F)c2)C(C(C)=O)=C1C	/	i
Cc1cc(C)c2cc(C#N)c(SCC(=O)Nc3ccc4c(c3)OCO4)nc2c1	/	i
Cc1nnc(SC(C)C(=O)Nc2ccc(Cl)cn2)n1Cc1ccccc1 (centres undefined)	-6.2	-6.2*
Cc1cc(Cl)n2c(nc3cc(F)c(F)cc32)c1C#N	-13	-13*
Cc1ccccc1C(=O)Nc1c2c(nn1C(C)(C)C)CS(=O)(=O)C2	/	i
CSc1ccc(S(=O)(=O)N2c3ccccc3CC2C)cc1 (centres undefined)	/	i
COc1ccc(C2NC(=S)NC3=C2CCc2cc(OC)ccc23)cc1 (centres undefined)	/	i
CCSc1ncc(/C=N/Nc2ccc(F)cc2)n1C	-8.5	-8.5*
COCCN(C(=O)CSc1nnc(-c2ccc(C(C)(C)C)cc2)n1N)c1c(N)n(CC(C)C)c(=O)[nH]c1=O	/	i
CCCOCC(O)CCc1n[nH]c(=S)n1-c1ccccc1 (centres undefined)	0.01	i
Cc1cccc(N2CCN(C(=O)c3ccc(N4CCCC4=O)cc3)CC2C)c1 (centres undefined)	2.3	i
Cc1cc(C)cc(N(CCC#N)C(=O)CSC2=Nc3ccccc3C3CC=NN23)c1 (centres undefined)	-6.1	-6.1*
c1ccc(CSc2cc3ccccc3[nH]2)cc1	/	i
O=[N+]([O-])c1ccc(C[n+]2cccc3c4ccccc4ccc32)cc1	1.1	i
